Results reported in PubChem BioAssay (NCI).
This is part of a sample that, as a whole, favours compounds with a hit. Of some 83,000 tested, about 20% had one in any assay.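 Single-dose data. Exposure time 48 hours. Values below 10 considered active.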 Values without a mark were called inactive. Activity calls are given as the source filed them.

system: MDA-MB-231 breast; experiment: NCI-60 one-dose screen, 48 h (100 = growth as untreated, 0 = no growth, -100 = all killed); details: 10 µM unless noted

| SMILES | growth |
| --- | --- |
| C/C(CCC(=O)O)=N/Nc1ccc([N+](=O)[O-])cc1 | 51.4% |
| Nc1nc2c(c3ncncc13)C(c1cccc(C(F)(F)F)c1)Cc1ncncc1-2 (stereo not drawn) | 45% |
| COc1ccc(-c2nc(SCC(C)C)nc(Nc3ccc([N+](=O)[O-])cc3)c2C#N)cc1 | 94.6% |
| Cn1c2c(cc(S(=O)(=O)c3ccccc3)c1=O)CCc1c-2cnn1-c1ccc(Cl)cc1 | 31.3% |
| Nc1nc2c(c3cnccc13)C(c1cccc(Cl)c1)Cc1cnccc1-2 (stereo not drawn) | 8.99% (active) |
| CCCCCSc1ccc2nc(NC(=O)OCCC)sc2c1 | 43.3% |
| CCCCCSc1ccc2nc(NC(=O)OCC)sc2c1 | 26.4% |
| Cc1c(Cc2ccccc2)c(=O)oc2c(C)c(OCc3n[nH]c(=S)o3)ccc12 | 80.7% |
| CCOC(=O)c1c(C)oc2ncnc(Nc3ccc(C(=O)NCCc4ccccc4)cc3)c12 | 85.7% |
| COc1cc(/C=C/C(=O)c2ccc(F)cc2)ccc1OCCCCOc1cc2c(cc1OC)C(=O)N1CCCC1C=N2 (stereo not drawn) | -15% (active) |
| C=C(C)[C@@H]1CC[C@]2(COC(=O)c3ccccc3C(=O)O)CC[C@]3(C)[C@H](CC[C@@H]4[C@@]5(C)CCCNC(C)(C)[C@@H]5CC[C@]43C)[C@@H]12 | 94.3% |
| O=C(CCCC(=O)Nc1ccc(Cn2nnc3cc(Cl)c(Cl)cc32)cc1)Nc1ccc(CN2N=NC3C=C(Cl)C(Cl)=CC32)cc1 (stereo not drawn) | 76.4% |
| CCS(=O)(=O)OCCO[C@H]1Cc2cc3ccc(=O)oc3cc2OC1(C)C | 115% |
